Reference: PubChem BioAssay (EPA / NIEHS)
The source made the active and inactive calls. The calls were made as follows: active = hit-call score of the fitted dose curve at least 0.9, where 1 is the maximum; inactive = score below 0.9.

Columns and labels:
[1] = read-out: Monokine induced gamma interferon (MIG), CXCL9 (gene 4283); experiment: BSK_BE3C_MIG: BioMAP Diversity Plus: BE3C Assay for Monokine induced gamma interferon (MIG) Biomarker Activity (AID 2283035); conditions: primary human bronchial epithelial cells; actives raise or lower the signal;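 also: MIG protein measured by ELISA in BE3C cultures after 24 h of dosing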
Summary of the method: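 ELISA quantified MIG after 24 h exposure of primary bronchial epithelial cultures, analysed in both directions relative to DMSO. Cytotoxicity tracked in parallel cultures by sulforhodamine B staining.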

[2] = read-out: Transforming growth factor beta 1 (TGFb1), TGFB1 (gene 7040); experiment: BSK_BE3C_TGFb1: BioMAP Diversity Plus: BE3C Assay for Transforming growth factor beta 1 (TGFb1) Biomarker Activity (AID 2283036;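 also: TGF-b1 protein level measured by ELISA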); conditions: primary human bronchial epithelial cells; actives raise or lower the signal
Summary of the method: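 Bronchial epithelial primary cells are treated with test chemical, then TGF-b1 is quantified by ELISA after 24 hours. Values derive from bidirectional fitting against DMSO, with cytotoxicity checked by SRB staining in parallel cultures.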

[3] = read-out: Plasminogen activator inhibitor-1 (PAI1), SERPINE1 (gene 5054); experiment: BSK_BE3C_PAI1: BioMAP Diversity Plus: BE3C Assay for Plasminogen activator inhibitor-1 (PAI1) Biomarker Activity (AID 2283037); conditions: primary human bronchial epithelial cells; actives raise or lower the signal
Summary of the method: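 Values derive from bidirectional fitting against DMSO baseline of PAI-1 levels, measured by ELISA in human bronchial epithelial cells 24 h after compound addition.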

[4] = read-out: urokinase plasminogen activator (uPA), PLAU (gene 5328); experiment: BSK_BE3C_uPA: BioMAP Diversity Plus: BE3C Assay for urokinase plasminogen activator (uPA) Biomarker Activity (AID 2283038); conditions: primary human bronchial epithelial cells; actives raise or lower the signal;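 also: uPA protein level quantified by ELISA in cell cultures; uPA read one day after compound addition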
Summary of the method: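 Measured by ELISA: uPA from human primary bronchial epithelial cells 24 h after chemical treatment. Values derive from bidirectional curve fitting with DMSO serving as negative control. Total protein by SRB staining in parallel wells flagged overt cytotoxicity.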

[5] = read-out: Urokinase-type plasminogen activator receptor (uPAR), PLAUR (gene 5329); experiment: BSK_BE3C_uPAR: BioMAP Diversity Plus: BE3C Assay for Urokinase-type plasminogen activator receptor (uPAR) Biomarker Activity (AID 2283039); conditions: primary human bronchial epithelial cells; actives raise or lower the signal;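 also: uPAR protein level measured by ELISA on the cells; cells exposed to compound for one day before measurement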
Summary of the method: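 Steps: dose human primary bronchial epithelial cells, incubate 24 h, measure uPAR by ELISA, then fit gain- or loss-of-signal response bidirectionally relative to DMSO.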

[6] = read-out: Interleukin-6 (IL6), IL6 (gene 3569); experiment: BSK_CASM3C_IL6: BioMAP Diversity Plus: CASM3C Assay for Interleukin-6 (IL6) Biomarker Activity for (AID 2283040); conditions: primary human coronary artery smooth muscle cells; actives raise or lower the signal
[7] = read-out: Tissue plasminogen activator (tPA), PLAT (gene 5327); experiment: BSK_BE3C_tPA: BioMAP Diversity Plus: BE3C Assay for Tissue plasminogen activator (tPA) Biomarker Activity (AID 2283041); conditions: primary human bronchial epithelial cells; actives raise or lower the signal;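 also: tPA level quantified by ELISA one day after compound addition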
Summary of the method: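 Gain- or loss-of-signal in tPA, measured by ELISA, derived by bidirectional fitting against DMSO. Cells: human primary bronchial epithelial; read at 24 h after chemical dosing.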

[8] = read-out: Interleukin-8 (IL8), CXCL8 (gene 3576); experiment: BSK_CASM3C_IL8: BioMAP Diversity Plus: CASM3C Assay for Interleukin-8 (IL8) Biomarker Activity (AID 2283042); conditions: primary human coronary artery smooth muscle cells; actives raise or lower the signal;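 also: IL-8 protein level quantified by ELISA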
[9] = read-out: Human Leukocyte Antigen - DR isotype (HLADR), HLA-DRA (gene 3122); experiment: BSK_CASM3C_HLADR: BioMAP Diversity Plus: CASM3C Assay for Human Leukocyte Antigen - DR isotype (HLADR) Biomarker Activity (AID 2283043); conditions: primary human coronary artery smooth muscle cells; actives raise or lower the signal;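 also: cell-surface HLA-DR protein level quantified by ELISA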
[10] = read-out: Macrophage colony-stimulating factor (MCSF), CSF1 (gene 1435); experiment: BSK_CASM3C_MCSF: BioMAP Diversity Plus: CASM3C Assay for Macrophage colony-stimulating factor (MCSF) Biomarker Activity (AID 2283044); conditions: primary human coronary artery smooth muscle cells; actives raise or lower the signal;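 also: M-CSF protein amount quantified by ELISA after 24 h exposure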
[11] = read-out: Low-density lipoprotein receptor (LDLR), LDLR (gene 3949); experiment: BSK_CASM3C_LDLR: BioMAP Diversity Plus: CASM3C Assay for Low-density lipoprotein receptor (LDLR) Biomarker Activity (AID 2283045); conditions: primary human coronary artery smooth muscle cells; actives raise or lower the signal;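 also: LDLR protein level on the cell surface quantified by ELISA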
[12] = read-out: Monocyte Chemoattractant Protein-1 (MCP1), CCL2 (gene 6347); experiment: BSK_CASM3C_MCP1: BioMAP Diversity Plus: CASM3C Assay for Monocyte Chemoattractant Protein-1 (MCP1) Biomarker Activity (AID 2283046); conditions: primary human coronary artery smooth muscle cells; actives raise or lower the signal;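 also: MCP-1 level quantified by ELISA 24 h after dosing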
[13] = BSK_CASM3C_Proliferation: Cell Proliferation Assessment in the BioMAP Diversity Plus: CASM3C Assay (AID 2283047); conditions: primary human coronary artery smooth muscle cells;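 also: sulforhodamine B total protein stain as relative cell number at 560 nm; sub-confluent cells exposed 48 h before staining; fitted both ways against DMSO so gain or loss of cell number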
[14] = read-out: Monokine induced gamma interferon (MIG), CXCL9 (gene 4283); experiment: BSK_CASM3C_MIG: BioMAP Diversity Plus: CASM3C Assay for Monokine induced gamma interferon (MIG) Biomarker Activity (AID 2283048); conditions: primary human coronary artery smooth muscle cells; actives raise or lower the signal;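 also: MIG protein level measured by ELISA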
[15] = read-out: serum amyloid A (SAA), SAA1 (gene 6288); experiment: BSK_CASM3C_SAA: BioMAP Diversity Plus: CASM3C Assay for serum amyloid A (SAA) Biomarker Activity (AID 2283049); conditions: primary human coronary artery smooth muscle cells; actives raise or lower the signal;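 also: SAA protein level quantified by ELISA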
[16] = BSK_CASM3C_SRB: Viability Assessment in the BioMAP Diversity Plus: CASM3C Assay (AID 2283050); conditions: primary human coronary artery smooth muscle cells;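 also: total protein by SRB staining as cytotoxicity measure in parallel cultures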
[17] = read-out: Thrombomodulin, THBD (gene 7056); experiment: BSK_CASM3C_Thrombomodulin: BioMAP Diversity Plus: CASM3C Assay for Thrombomodulin Biomarker Activity (AID 2283051); conditions: primary human coronary artery smooth muscle cells; actives raise or lower the signal;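 also: thrombomodulin protein level measured by ELISA 24 h after dosing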
[18] = read-out: Tissue Factor, F3 (gene 2152); experiment: BSK_CASM3C_TissueFactor: BioMAP Diversity Plus: CASM3C Assay for Tissue Factor Biomarker Activity (AID 2283052); conditions: primary human coronary artery smooth muscle cells; actives raise or lower the signal;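 also: cell surface tissue factor protein level read by ELISA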
[19] = read-out: Interferon-gamma inducible Protein 10 (IP10), CXCL10 (gene 3627); experiment: BSK_hDFCGF_IP10: BioMAP Diversity Plus: hDFCGF Assay for Interferon-gamma inducible Protein 10 (IP10) Biomarker Activity (AID 2283053); conditions: primary human foreskin fibroblasts; actives raise or lower the signal
Summary of the method: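 Cells: human dermal foreskin fibroblasts. Exposure: 24 h post-dosing. Detection: IP-10 ELISA, with values expressed against DMSO controls and fitted in both directions.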

[20] = read-out: Urokinase-type plasminogen activator receptor (uPAR), PLAUR (gene 5329); experiment: BSK_CASM3C_uPAR: BioMAP Diversity Plus: CASM3C Assay for Urokinase-type plasminogen activator receptor (uPAR) Biomarker Activity (AID 2283054); conditions: primary human coronary artery smooth muscle cells; actives raise or lower the signal;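 also: cell-surface uPAR protein level quantified by ELISA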

Measured: AC50

O=C(O)c1cc(N=Nc2ccc(S(=O)(=O)Nc3ccccn3)cc2)ccc1O
active: [13] 14.5 µM
inactive: all other assays above

C[C@](N)(Cc1ccc(O)c(O)c1)C(=O)O
active: [19] 23.2 µM
inactive: all other assays above

CC(C)=CCCC(C)CCO (configuration not stated)
inactive: all assays above

C=CCCCCCCCCC(=O)O
not listed: [5]
inactive: all other assays above

Cn1c(=O)cc(Oc2ccc(F)cc2F)c2cnc(NCC(C)(C)O)nc21
active: [3] 9.04 µM | [6] 5.13 µM | [8] 3.16 µM | [9] 1.42 µM | [15] 3.97 µM | [19] 1.15 µM
inactive: all other assays above

CCCCC(CC)COC(=O)c1ccc(C(=O)OCC(CC)CCCC)cc1 (configuration not stated)
not listed: [5]
inactive: all other assays above

CC1(C)C(=O)N(Br)C(=O)N1Br
inactive: all assays above

CC(C)=CCC/C(C)=C/CO
inactive: all assays above

CC1=CC(=O)CC(C)(C)C1
not listed: [5]
inactive: all other assays above

CCOCCO
inactive: all assays above

CC(O)CN(CCN(CC(C)O)CC(C)O)CC(C)O (configuration not stated)
inactive: all assays above

Nc1ccc(Nc2ccccc2)cc1
active: [13] 20 µM | [17] 3.23 µM | [20] 2.33 µM
inactive: all other assays above
